This note sets out measurements from PubChem BioAssay.

The assay concerns wheat germ agglutinin (Triticum aestivum), Alexa647-labelled. Briefly: Alexa647-WGA lectin binding to printed small molecules – biochemical, small-molecule microarray, 635/667 nm fluorescence, artefact control for SMM control-protein annotation, profiling panel (AID 1140).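 Further: score merges 667 nm feature emission with signal to noise over triplicate slides.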 The note with it: WGA-A647 binding, 635 nm fluorescence, higher = more signal.
As to `O=C(O)C1=CC[C@H]2C(=O)N(c3ccccc3)C(=O)[C@@H]12`, the composite z-score came to 0.701.

`CCc1cccc(NC(=O)O[C@H]2[C@H](OC(=O)Nc3ccccc3-c3ccccc3)[C@H](OC(=O)Nc3ccccc3-c3ccccc3)[C@@H](OC)O[C@@H]2CO)c1` yielded a composite z-score of 0.834.

Compound `C=C(COC)/C(=C/C[C@@H](OC(C)=O)c1cccc(OCCO)c1)c1cnc2ccccc2c1` gave a composite z-score of 1.04.

In turn, `Cc1ccc(S[C@]2(C(=O)NCc3ccccc3)CC(=O)N(Cc3ccccc3C(F)(F)F)[C@@H]2c2ccc(CO)cc2I)cc1` yielded a composite z-score of 0.0776.

`COCCOC(=O)N1C(=O)[C@@]2(c3cc(C#CC4(O)CCCCCC4)ccc31)[C@H](C(N)=O)[C@H]1C(=O)O[C@H](c3ccccc3)[C@H](c3ccccc3)N1[C@@H]2c1ccc(OCCO)cc1` came in with a composite z-score of 1.11.

Compound `COc1c(C)cc(-c2cc3c(c(CCc4ccccc4)n2)[Si](C(C)C)(C(C)C)O[C@H]3c2ccccc2)cc1C` came in with a composite z-score of 0.183.

Compound `COC(=O)[C@@]1(Cc2ccc(F)cc2)[C@H]2c3cc(C(=O)N(C)C)n(Cc4cccc5ccccc45)c3C[C@H]2CN1C(=O)c1ccccc1` registered a composite z-score of 0.115.

Regarding `CC(C)C[C@@H]1NC(=O)[C@@H]2C[C@H](C(=O)NCCCCCNC(=O)CS)[C@H](c3ccc(O)cc3)N2C1=O`, the composite z-score is 0.263.

For `C=C[C@@H](CO)NS(=O)(=O)c1ccc(Br)cc1`, the composite z-score was -0.448.

`COC(=O)[C@@]1(Cc2ccc(F)cc2)[C@H]2c3cc(C(=O)N(C)C)n(CCF)c3C[C@H]2CN1C(=O)c1ccccc1` showed a composite z-score of 0.338.

With `COC(=O)[C@@]1(Cc2ccccc2)[C@H]2c3cc(C(=O)N(C)C)n(Cc4nc5ccccc5[nH]4)c3C[C@H]2CN1C(=O)c1ccccc1`, the composite z-score was 0.779.
